Test [1] can be described thus: qHTS assay to identify aromatase inhibitors - cell viability counter screen (AID 743084).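 Further: cells stimulated with testosterone during compound exposure; nearly all actives have a fitted effect of over 55% in size.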 Further: potency means the concentration at half of the fitted maximal effect. A general note: Quantitative high-throughput screening tests each substance at several concentrations.
For test [2], the target named is Aryl hydrocarbon receptor (Homo sapiens) (UniProt P35869). As to the kind of experiment: qHTS assay to identify small molecule that activate the aryl hydrocarbon receptor (AhR) signaling pathway (AID 743085).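 Further: HG2L7.5c1 human HepG2 liver cells with stably integrated DRE-driven firefly reporter; series mostly up to about 70 µM; nearly all actives have a fitted effect of over 15% in size.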 In outline: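 24 h compound exposure, 37C, HepG2-derived HG2L7.5c1 cells with DRE-responsive luciferase. Readouts: fluorescence viability, then luminescence at room temperature after 30 min.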

Test [3] in a line: qHTS assay to identify small molecule that activate the aryl hydrocarbon receptor (AhR) signaling pathway - cell viability counter screen (AID 743086). Further: nearly all actives have a fitted effect of over 45% in size. Further: potency means the concentration at half of the fitted maximal effect. The procedure, abridged: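 HepG2-AhR-luc (HG2L7.5c1) cells, 4000/well, treated 24 h at 37 C with compound; viability measured as CellTiter-Fluor fluorescence after 30 min in the same wells as the luciferase read.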
The target of test [4] is Peroxisome proliferator-activated receptor gamma (Homo sapiens) (UniProt P37231). Description: qHTS assay to identify small molecule agonists of the peroxisome proliferator-activated receptor gamma (PPARg) signaling pathway (AID 743094; active means well fitted activation curve with a large enough effect in the signal ratio in the repeat runs, not every such curve was filed as active; the % refers to the signal ratio). The procedure, abridged:
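Compounds dissolved in DMSO were added to PPARg UAS-bla HEK293H cells for 17 h at 37C, and reporter expression was quantified by fluorescence intensity after 1 h with LiveBLAzer B/G FRET substrate.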

The target is the same in test [5]. Description: qHTS assay to identify small molecule antagonists of the peroxisome proliferator-activated receptor gamma (PPARg) signaling pathway (AID 743191; calls by dose curve; further: nearly all actives have a fitted effect of over 30% in size; further: potency means the concentration at half of the fitted maximal effect). The procedure, abridged:
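GeneBLAzer PPARg UAS-bla HEK293H cells, 5 h post-plating, exposed to compounds 17 h at 37C. LiveBLAzer B/G FRET substrate added for 1 h at room temperature; beta-lactamase reporter read by fluorescence intensity.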

Test [6] can be described thus: qHTS assay to identify small molecule antagonists of the peroxisome proliferator-activated receptor gamma (PPARg) signaling pathway - cell viability counter screen (AID 743194). Further: nearly all actives have a fitted effect of over 55% in size. The procedure, abridged:
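Cytotoxicity counter screen in PPARg-bla HEK293H cells, same wells as reporter assay. Compounds plus 50 nM rosiglitazone (final) for 17 h at 37 C, then viability read by CellTiter-Glo luminescence.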

A short description of test [7]: qHTS assay for small molecule agonists of the antioxidant response element (ARE) signaling pathway (AID 743202; active means well fitted activation curve with a large enough effect in the signal ratio in the repeat runs, not every such curve was filed as active; the % refers to the signal ratio; further: potency means the concentration at half of the fitted maximal effect). The procedure, abridged:
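Agonist mode reporter screen: HepG2 cells with ARE-controlled beta-lactamase are incubated with test compounds for 16 h at 37 C, and beta-lactamase activity is measured as fluorescence of cleaved B/G FRET substrate.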

Test [8] can be described thus: qHTS assay for small molecule agonists of the antioxidant response element (ARE) signaling pathway - cell viability counter screen (AID 743203; calls by dose curve; further: nearly all actives have a fitted effect of over 55% in size; further: potency means the concentration at half of the fitted maximal effect). In outline:
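Following 16 hrs of compound treatment at 37C, HepG2 cells with an ARE-controlled beta-lactamase gene were lysed with CellTiter-Glo. Luminescence was read after 30 min at room temperature.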

Test [9] in a line: qHTS assay for small molecule activators of the heat shock response signaling pathway - cell viability counter screen (AID 743209). Further: nearly all actives have a fitted effect of over 50% in size. Further: potency means the concentration at half of the fitted maximal effect. In outline:
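Readout: CellTiter-Glo luminescence, 30 min at room temperature. System: HSE-bla HeLa cells, 1500/well, plated overnight. Treatment: compounds in DMSO, 5 h at 37 C.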

A short description of test [10]: qHTS assay to identify small molecule agonists of the peroxisome proliferator-activated receptor delta (PPARd) signaling pathway - cell viability counter screen (AID 743211). Further: nearly all actives have a fitted effect of over 55% in size. Further: potency means the concentration at half of the fitted maximal effect. The procedure, abridged: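 Luminescent ATP viability assay (CellTiter-Glo, 30 min RT) in UAS-bla HEK293H cells carrying the PPAR delta reporter construct, 3000 cells/well, after a 17 h compound treatment at 37 C.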

Test [11] is described as follows: qHTS assay to identify small molecule antagonists of the peroxisome proliferator-activated receptor delta (PPARd) signaling pathway - cell viability counter screen (AID 743213). Further: nearly all actives have a fitted effect of over 50% in size. Further: potency means the concentration at half of the fitted maximal effect. In outline: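 Cytotoxicity counter screen: CellTiter-Glo luminescence read 30 min after addition, in the same wells as the reporter assay. There, PPARd UAS-bla HEK293H cells (3000/well) were treated 17 h at 37 C with compound and 300 nM L165041.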

Test [12] deals with Bile acid receptor (Homo sapiens) (UniProt Q96RI1). As to the kind of experiment: qHTS assay to identify small molecule antagonists of the farnesoid-X-receptor (FXR) signaling pathway (AID 743217; active means well fitted inhibition curve with a large enough effect in the signal ratio in the repeat runs, not every such curve was filed as active; the % refers to the signal ratio). The procedure, abridged:
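GeneBLAzer FXR-UAS-bla HEK 293T, CDCA-stimulated (50 uM final). Compound treatment 16 h, 37 °C. Detection: beta-lactamase cleavage of B/G FRET substrate, fluorescence.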

Test [13] can be described thus: qHTS assay to identify small molecule agonists of the farnesoid-X-receptor (FXR) signaling pathway - cell viability counter screen (AID 743218). Further: nearly all actives have a fitted effect of over 45% in size. Further: potency means the concentration at half of the fitted maximal effect. The procedure, abridged:
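Parallel cytotoxicity test: compound-treated (16 h, 37 C) HEK 293T FXR-bla reporter cells were lysed with CellTiter-Glo and luminescence recorded.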

Test [14] is described as follows: qHTS assay to identify small molecule antagonists of the farnesoid-X-receptor (FXR) signaling pathway - cell viability counter screen (AID 743221; active means well fitted cell-killing curve with a large enough effect in the repeat runs, not every such curve was filed as active; further: nearly all actives have a fitted effect of over 50% in size; further: potency means the concentration at half of the fitted maximal effect). The procedure, abridged: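 In GeneBLAzer FXR-UAS-bla HEK 293T cells stimulated with 50 uM chenodeoxycholic acid (final), compounds acted for 16 h at 37 C. Viability was assessed afterwards by CellTiter-Glo luminescence.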

The target in test [15] is Vitamin D3 receptor (Homo sapiens) (UniProt P11473). As to the kind of experiment: qHTS assay to identify small molecule agonists of the vitamin D receptor (VDR) signaling pathway (AID 743222; calls by dose curve). The procedure, abridged:
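In VDR-bla cells, compound-induced beta-lactamase expression is quantified by FRET substrate fluorescence. Treatment lasts 16 h at 37C; substrate develops 2 h at room temperature.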

For test [16] the target is unchanged. As to the kind of experiment: qHTS assay to identify small molecule antagonists of the vitamin D receptor (VDR) signaling pathway (AID 743223; active means well fitted inhibition curve with a large enough effect in the signal ratio in the repeat runs, not every such curve was filed as active; the % refers to the signal ratio). The procedure, abridged: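 Agonist 1alpha,25-dihydroxyvitamin D3 (3 nM in well) was added with each compound to VDR-bla cells preincubated 4 h. Cells stood 16 h at 37C, then FRET substrate 2 h at room temperature; fluorescence intensity recorded.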

Test [17] can be described thus: qHTS assay for small molecule activators of the heat shock response signaling pathway (AID 743210; active means well fitted activation curve with a large enough effect in the signal ratio in the repeat runs, with a control signal flat, not every such curve was filed as active; the % refers to the signal ratio; further: potency means the concentration at half of the fitted maximal effect;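 on activation: HeLa cells with beta-lactamase reporter driven by heat shock elements; series mostly up to about 63 µM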). The procedure, abridged:
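Quantitative high-throughput format using an engineered HeLa line in which heat shock response elements drive beta-lactamase; after 5 h with compound, cells received a B/G FRET substrate and fluorescence was read.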

Test [18] has as its target Peroxisome proliferator-activated receptor delta (Homo sapiens) (UniProt Q03181). Description: qHTS assay to identify small molecule agonists of the peroxisome proliferator-activated receptor delta (PPARd) signaling pathway (AID 743212; calls by dose curve). The procedure, abridged: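 Quantitative high-throughput agonist screen in a HEK293H beta-lactamase reporter line under UAS control. Compounds in DMSO, at 37 C. Fluorescence read after 2 h with FRET substrate at room temperature.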

Test [19] has the same target. Description: qHTS assay to identify small molecule antagonists of the peroxisome proliferator-activated receptor delta (PPARd) signaling pathway (AID 743215; active means well fitted inhibition curve with a large enough effect in the signal ratio in the repeat runs, not every such curve was filed as active; the % refers to the signal ratio;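 further: cells stimulated with agonist L165041 at 300 nM final during compound exposure; series mostly up to about 62 µM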). In outline: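 HEK293H UAS-bla, PPARd; agonist L165041 300 nM final with cpd in DMSO; 37 C 17 h; FRET substrate, RT 2 h; fluorescence intensity.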
The target in test [20] is Bile acid receptor (Homo sapiens) (UniProt Q96RI1). As to the kind of experiment: qHTS assay to identify small molecule agonists of the farnesoid-X-receptor (FXR) signaling pathway (AID 743220; active means well fitted activation curve with a large enough effect in the signal ratio in the repeat runs, not every such curve was filed as active; the % refers to the signal ratio). In outline: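 Beta-lactamase reporter under UAS control in GeneBLAzer FXR HEK 293T cells (5000/well) measured with LiveBLAzer FRET substrate after 2 h at room temperature. Compound exposure lasted 16 h at 37C.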

Several values for one entry are separate records, joined by “and”; a condition that tells them apart may be missing. Equal values may be shown once. Records with an inconclusive call do not appear. The source holds several records for some structures; these can differ, active in one and inactive in another. Activity calls are given as the source filed them. Unless noted, the call rests on the fitted dose curve; in most records, active means well fitted curve in the direction sought with a large enough effect in the repeat runs; inconclusive means weak or mixed curves; inactive means no such curve, though single readings can be large; an effect the other way counts as inactive or inconclusive.

Bile acid receptor (Homo sapiens), sequence (Q96RI1 whole entry, looked up): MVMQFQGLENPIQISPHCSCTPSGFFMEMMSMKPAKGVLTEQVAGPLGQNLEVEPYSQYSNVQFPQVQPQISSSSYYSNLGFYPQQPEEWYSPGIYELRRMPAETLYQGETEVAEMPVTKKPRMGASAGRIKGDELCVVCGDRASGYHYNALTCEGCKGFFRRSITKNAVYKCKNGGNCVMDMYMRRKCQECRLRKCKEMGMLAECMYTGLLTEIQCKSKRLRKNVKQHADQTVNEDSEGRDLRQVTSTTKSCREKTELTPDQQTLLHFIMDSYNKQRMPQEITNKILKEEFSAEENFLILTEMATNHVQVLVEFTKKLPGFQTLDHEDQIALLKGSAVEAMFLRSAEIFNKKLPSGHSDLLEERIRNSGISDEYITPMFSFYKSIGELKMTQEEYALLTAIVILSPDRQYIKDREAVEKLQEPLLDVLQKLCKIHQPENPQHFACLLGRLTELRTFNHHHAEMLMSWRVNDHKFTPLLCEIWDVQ
Peroxisome proliferator-activated receptor delta (Homo sapiens), sequence (Q03181 whole entry, looked up): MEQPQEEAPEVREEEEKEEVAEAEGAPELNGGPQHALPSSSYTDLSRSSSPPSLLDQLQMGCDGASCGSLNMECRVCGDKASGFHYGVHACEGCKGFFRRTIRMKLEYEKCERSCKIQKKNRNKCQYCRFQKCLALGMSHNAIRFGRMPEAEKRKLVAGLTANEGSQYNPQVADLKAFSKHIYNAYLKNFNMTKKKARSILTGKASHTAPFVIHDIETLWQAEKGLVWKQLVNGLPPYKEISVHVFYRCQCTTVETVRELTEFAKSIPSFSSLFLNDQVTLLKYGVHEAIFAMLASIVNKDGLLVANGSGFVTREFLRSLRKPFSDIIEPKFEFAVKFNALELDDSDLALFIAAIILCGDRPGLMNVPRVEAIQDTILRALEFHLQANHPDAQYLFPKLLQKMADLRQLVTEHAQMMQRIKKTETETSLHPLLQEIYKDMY
Peroxisome proliferator-activated receptor gamma (Homo sapiens), sequence (P37231 whole entry, looked up): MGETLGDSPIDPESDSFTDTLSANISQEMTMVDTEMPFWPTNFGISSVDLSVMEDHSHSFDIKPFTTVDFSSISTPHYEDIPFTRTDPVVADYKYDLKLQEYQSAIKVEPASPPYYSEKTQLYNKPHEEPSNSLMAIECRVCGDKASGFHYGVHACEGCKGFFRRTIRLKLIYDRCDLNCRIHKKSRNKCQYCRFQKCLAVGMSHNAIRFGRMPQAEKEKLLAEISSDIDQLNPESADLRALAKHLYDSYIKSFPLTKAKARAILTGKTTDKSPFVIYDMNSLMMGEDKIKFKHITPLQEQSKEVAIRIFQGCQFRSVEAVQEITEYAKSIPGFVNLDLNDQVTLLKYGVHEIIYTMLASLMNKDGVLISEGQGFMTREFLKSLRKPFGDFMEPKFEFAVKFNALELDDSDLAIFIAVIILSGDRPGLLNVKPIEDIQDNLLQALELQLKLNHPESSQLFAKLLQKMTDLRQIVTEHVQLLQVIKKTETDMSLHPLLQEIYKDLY
Aryl hydrocarbon receptor (Homo sapiens), sequence (P35869 whole entry, looked up): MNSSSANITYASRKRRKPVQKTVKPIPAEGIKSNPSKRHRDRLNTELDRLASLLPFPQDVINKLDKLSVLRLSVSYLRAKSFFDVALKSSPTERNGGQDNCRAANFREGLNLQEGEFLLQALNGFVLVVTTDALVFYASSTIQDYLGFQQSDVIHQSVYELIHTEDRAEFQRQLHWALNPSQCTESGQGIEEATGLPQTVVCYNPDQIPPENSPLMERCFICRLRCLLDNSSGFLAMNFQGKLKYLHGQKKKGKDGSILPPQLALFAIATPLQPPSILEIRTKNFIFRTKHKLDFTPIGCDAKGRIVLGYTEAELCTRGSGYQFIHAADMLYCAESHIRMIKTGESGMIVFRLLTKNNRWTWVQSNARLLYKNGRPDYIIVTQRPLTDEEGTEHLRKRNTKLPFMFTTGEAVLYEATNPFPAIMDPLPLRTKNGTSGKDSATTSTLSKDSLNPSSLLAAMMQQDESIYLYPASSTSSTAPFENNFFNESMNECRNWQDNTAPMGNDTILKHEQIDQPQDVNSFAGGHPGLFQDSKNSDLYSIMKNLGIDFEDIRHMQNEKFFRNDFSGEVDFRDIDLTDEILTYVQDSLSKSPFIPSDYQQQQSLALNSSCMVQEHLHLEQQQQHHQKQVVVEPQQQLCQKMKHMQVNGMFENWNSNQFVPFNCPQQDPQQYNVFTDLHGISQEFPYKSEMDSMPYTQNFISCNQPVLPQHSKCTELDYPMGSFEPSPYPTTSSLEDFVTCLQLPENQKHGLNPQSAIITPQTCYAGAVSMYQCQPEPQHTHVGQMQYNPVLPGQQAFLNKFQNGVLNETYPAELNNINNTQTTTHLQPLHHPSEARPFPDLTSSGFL
Vitamin D3 receptor (Homo sapiens), sequence (P11473 whole entry, looked up): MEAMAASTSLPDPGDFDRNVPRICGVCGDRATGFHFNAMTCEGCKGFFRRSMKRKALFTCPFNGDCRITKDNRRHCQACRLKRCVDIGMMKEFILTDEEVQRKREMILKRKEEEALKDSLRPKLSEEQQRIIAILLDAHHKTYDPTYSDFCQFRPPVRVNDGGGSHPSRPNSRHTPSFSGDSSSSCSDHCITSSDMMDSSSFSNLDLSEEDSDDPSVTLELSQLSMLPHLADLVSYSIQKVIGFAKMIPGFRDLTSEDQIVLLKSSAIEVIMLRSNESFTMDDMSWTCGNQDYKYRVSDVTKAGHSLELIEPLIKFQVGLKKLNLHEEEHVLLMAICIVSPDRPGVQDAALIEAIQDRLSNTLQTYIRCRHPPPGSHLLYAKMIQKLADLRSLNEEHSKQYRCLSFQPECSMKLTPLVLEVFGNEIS

As to `CCCCCOC(=O)CCCC`, the Potency entry in test [1], in [2], in test [3], in test [4], in [5] and in [6] was “inactive” throughout. The Potency result in test [7], in test [8], in test [9], in [10], in [11] and in test [12] was “inactive” in each case. In addition, the Potency result in test [13], in [14], in [15] and in test [16] was “inactive” each time.
With `C1CCCC1`, the Potency entry in test [1], in [2], in [3], in test [4], in [5] and in [6] was “inactive” throughout. Further, the Potency result in [8], in test [9], in test [17], in [10], in [11] and in test [13] was “inactive” each time. The Potency result in test [14] and in test [15] was “inactive” throughout.
As to `C=C(C)C(=O)OCC[N+](C)(C)C`, the Potency result in [1], in test [2], in test [3], in test [4], in [6] and in test [8] was “inactive” throughout. Moreover, the Potency result in test [9], in test [17], in test [10], in [18], in test [11] and in test [13] was “inactive” each time. The Potency result in test [14] and in test [16] was “inactive” in each case. Also, the Potency in test [5] is 2.18 µM (active).
Turning to `C[C@@H]1C[C@H]2[C@@H]3CCC4=CC(=O)C=C[C@]4(C)[C@@]3(Cl)[C@@H](O)C[C@]2(C)[C@@]1(OC(=O)c1ccco1)C(=O)CCl`, the Potency result in test [1], in test [2], in test [3], in [4], in [5] and in test [9] was “inactive” in each case. Also, the Potency entry in test [19], in test [14] and in [15] was “inactive” each time. Moreover, the Potency in test [7] was 13.3 µM (active); in [17], 31.6 µM (active).
With `NC(=O)NS(=O)(=O)c1ccc(N)cc1`, the Potency entry in [1], in test [2], in test [3], in [4], in test [5] and in [6] was “inactive” in each case. The Potency result in test [7], in [8], in [9], in [17], in test [10] and in [11] was “inactive” throughout. Also, the Potency entry in test [13] and in [14] was “inactive” each time.
As to `Cc1ccc(O)c(C(C)(C)C)c1`, the Potency was 17.2 µM (active) and inactive in test [1]; 61 µM (active) and inactive in test [3]; 30.6 µM (active) and inactive in [8]; 24.5 µM (active) and inactive in test [9]; 21.8 µM (active) and inactive in [10]; 27.5 µM (active) in test [11]. Besides, the Potency is 24.5 µM (active) and inactive in test [13]; 43.6 µM (active) in test [14]. The Potency entry in test [2], in test [4], in [5], in test [6], in test [17] and in [18] was “inactive” throughout. Besides, the Potency result in [19] and in test [15] was “inactive” throughout.
Take `CCCC1O[C@@H]2C[C@H]3[C@@H]4CCC5=CC(=O)C=C[C@]5(C)[C@H]4[C@@H](O)C[C@]3(C)[C@]2(C(=O)CO)O1` (stereo not given in full): the Potency entry in test [1] was “inactive and 61.2 µM (active)”; in test [7], 30.7 µM (active) and 54.5 µM (active). For the same molecule, the Potency entry in test [2], in test [3], in [4], in test [5], in test [6] and in [8] was “inactive” each time. Besides, the Potency entry in test [9], in [17], in [10], in test [18], in test [19] and in test [12] was “inactive” each time. Also, the Potency entry in test [13], in test [20], in test [14], in [15] and in test [16] was “inactive” each time.

For the origin of these results see PubChem BioAssay (Tox21).
